Only some compounds are listed: those with a hit (about 21% of all), similar ones and a draw of the others.
DT40 TDP1 CPT: DT40-hTDP1 cell growth loss with CPT; chicken DT40 Tdp1-/-;hTDP1 cells + 20 nM CPT, ATP luminescence, 48 h; Potency, µM (highest dose often 46.2 µM), without a hit: top-dose activity change, negative = growth inhibition, most hits filed as inhibitors; actives 12% (n = 420,000); AID 686979; note: potency is the fitted concentration of half-maximal effect; % is set by controls: 0 for no effect and ±100 for the full control effect; nearly all actives have a fitted effect of over 55% in size
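Chicken DT40 Tdp1-/- cells complemented with human TDP1, 400 cells/well, exposed to compounds plus 20 nM camptothecin for at least 48 h at 37 C; viability read as ATP content by CellTiter-Glo luminescence.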
D3 antag: blocks the human D3 dopamine receptor. P35462. D3R cells, DiscoveRx beta-arrestin luminescence, antagonist mode; active compounds read low. max response, negative = inhibition, %. AID 652054. actives 2.5% (n = 360,000); in the data active = max response below about -50%; inconclusive = no clear call, values can overlap the other calls; note: % is set by controls: 0 for no effect and ±100 for the full control effect
Target sequence (P35462 whole entry, looked up): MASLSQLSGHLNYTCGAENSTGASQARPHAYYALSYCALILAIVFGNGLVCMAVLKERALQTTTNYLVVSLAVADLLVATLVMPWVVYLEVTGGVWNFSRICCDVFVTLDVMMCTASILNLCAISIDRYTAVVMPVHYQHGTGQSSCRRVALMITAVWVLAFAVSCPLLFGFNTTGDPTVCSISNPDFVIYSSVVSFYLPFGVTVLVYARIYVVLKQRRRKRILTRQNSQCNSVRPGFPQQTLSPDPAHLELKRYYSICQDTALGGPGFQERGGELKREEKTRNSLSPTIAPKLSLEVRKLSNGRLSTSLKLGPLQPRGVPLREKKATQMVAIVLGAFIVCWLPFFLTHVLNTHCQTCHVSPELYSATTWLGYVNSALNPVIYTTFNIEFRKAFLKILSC
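Cells expressing the human receptor were seeded at 1500 cells/well, incubated overnight at 37 degrees C in 5% CO2, then exposed to library compounds with dopamine controls for 90 minutes at 37 degrees C before luminescent detection.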
D3 ag: activates the human D3 dopamine receptor. max activation, %. D3R DiscoveRx beta-arrestin cells, luminescence, 90 min. actives 0.58% (n = 410,000). P35462; in the data active = max activation above about 30%; note: 0% is about no effect
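Agonist-mode cell screen: cells plated at 1500/well and incubated overnight at 37 °C, then exposed to library compounds for 90 min at 37 °C. Detection reagent was added for 30–60 min at room temperature, and luminescence was read.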
IL-1B inflam inh: blocks inflammasome-driven IL-1 beta release. THP-1 LPS/ATP IL-1B secretion, AlphaLISA, 16 h; active compounds read low. activity change, % at 57.5 µM. actives 4.7% (n = 360,000). AID 743279; in the data active = activity change below about -50%; inconclusive = mostly about -30% to -49%; note: % is set by controls: 0 for no effect and ±100 for the full control effect
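Secreted IL-1B measured by AlphaLISA bead assay after 16 h compound exposure of THP-1 cells; compounds (final up to 57.5 uM) added 1 h before LPS (250 ng/mL) and ATP (1.25 mM) stimulation; lower signal means less secretion.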
DT40 TDP1 no CPT: qHTS for Inhibitors of human tyrosyl-DNA phosphodiesterase 1 (TDP1): qHTS in cells in absence of CPT | actives 15% (n = 420,000) | Potency, µM (series often up to 46.2 µM), inactives show at the highest dose activity change, negative = growth inhibition, actives largely listed as inhibitors | DT40 Tdp1-/- hTDP1 cells, no CPT, ATP luminescence, 48 h; note: potency is the fitted concentration of half-maximal effect; % is set by controls: 0 for no effect and ±100 for the full control effect; nearly all actives have a fitted effect of over 55% in size
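Growth kinetics read by CellTiter-Glo luminescence after ≥48 hr at 37 °C. Cells: DT40 Tdp1-/- stably carrying human TDP1, 400 per well, compound exposure in the absence of CPT (DMSO vehicle).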
ClpP mod: qHTS Assay for Activators of ClpP; ATP-dependent Clp protease proteolytic subunit (Bacillus subtilis (strain 168)), P80244; purified B. subtilis ClpP, FRET peptide cleavage, 20 min; Potency, µM (series often up to 57.5 µM), without a hit: at the highest dose activity change, negative = active; actives 1.9% (n = 340,000); AID 651965, 2013; active = well fitted falling curve with a large enough effect; inconclusive = small, poorly fitted or top-dose-only effect; inactive = no such curve, though single readings can be large or run the other way; note: potency is the fitted concentration of half-maximal effect; the source files actives as falling curves though it sought activators and does not explain the sign; nearly all actives have a fitted effect of over 65% in size
Target sequence (P80244 whole entry, looked up): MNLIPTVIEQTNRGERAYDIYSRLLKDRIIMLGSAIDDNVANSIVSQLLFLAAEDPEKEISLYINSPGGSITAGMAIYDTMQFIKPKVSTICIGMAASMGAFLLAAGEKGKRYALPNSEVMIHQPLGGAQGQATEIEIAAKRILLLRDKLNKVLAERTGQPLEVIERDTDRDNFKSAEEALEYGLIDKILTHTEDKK
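FRET quenching reversal measured ClpP activation: 10 microg/mL B. subtilis ClpP at pH 8 with the FRET-FV decapeptide, read at 430 nm after 320 nm excitation. The 20-min minus 0-min signal was scaled between DMSO/no-enzyme wells and ADEP (5.8 microM final).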
An asterisk follows results filed as active; u = inconclusive; x = no result shown; [ ] = dose if it differs, or a comment. Unless noted, calls come from the whole dose curve; as a rule, active = well fitted inhibition curve with a large enough effect; inconclusive = small, poorly fitted or top-dose-only effect; inactive = flat fitted curve, though single readings scatter.

SMILES	DT40 TDP1 CPT	D3 antag	D3 ag	IL-1B inflam inh	DT40 TDP1 no CPT	ClpP mod
Cc1ccc(CNC(=O)C(CC(C)C)N2Cc3ccccc3C2=O)cc1 (stereo not drawn)	u	x	-16.9	x	u	-0.1%
COc1ccc(C(C(=O)NC2CCCC2)n2c(C3CCN(C(C)=O)CC3)nc3ccccc32)cc1 (stereo not drawn)	-4.7%	-50.2*	-7.6	-13.9	-15.8%	-16.9%
O=C1N=C2SCCN2/C1=C\c1ccc(Cl)cc1	-27.7%	u	-8.5	-67.8*	u	-1.7%
C[C@H](O)[C@@H]1CN2CCc3c([nH]c4ccccc34)[C@@H]2C[C@@H]1N(C)C(=O)Nc1cccc2ccccc12	u	-58.0*	-14.1	-20.7	u	5.2%
C(=N\Nc1nc(N2CCCC2)nc(N2CCCC2)n1)/c1ccccc1OCc1ccccc1	u	22.7	-12.1	u	u	x
Cc1ccc(C(=O)NCCN2CCC(n3c(=O)[nH]c4ccccc43)CC2)cc1F	-28.4%	-70.1*	-11.4	-24.0	-32.7%	-0.6%
CCC1CCCCN1C(=O)CSc1nnc(-c2c[nH]c3ccccc23)o1 (stereo not drawn)	20.6µM*	-23.8	-6.8	-21.4	u	-2.4%
COc1ccc(OC)c(-c2csc(NC(=O)C3=COCCO3)n2)c1	16.4µM*	10.1	4.7	-12.2	18.4µM*	31.6µM*
CCN(CC)C(=O)CS(=O)(=O)CC(=O)Nc1cc(OCCOC)c(Cl)cc1Cl	-14.2%	3.0	6.9	30.1	-13.4%	x
NC(=O)C1CCN(C(=O)c2ccc(Cl)c(S(=O)(=O)N3CCCCCC3)c2)CC1	0.3%	-7.3	6.1	9.1	17.7%	-0.2%
O=c1cc(CN2CCOCC2)c2ccccc2o1	-12.3%	21.1	42.8*	0.0	-0.5%	-1.7%
O=C(NCCOC(=O)c1ccc([N+](=O)[O-])cc1)c1cccnc1	-9.2%	20.3	2.6	44.9	-7.4%	x
COc1ccccc1NC(=S)NCCSc1ccc(Cl)cc1	-1.7%	11.7	-3.6	0.0	-22.0%	1.6%
COc1cccc(NC(=O)c2ccccc2OCC(=O)Nc2ccc(Br)cc2)c1	u	x	x	x	u	-12.7%
O=C(O)c1cc(-c2ccc(-c3ccc(F)cc3)o2)nc2ccccc12	-0.9%	-15.6	-6.5	20.2	0.0%	3.9%
N#Cc1ccc(-c2nc3ccc(Br)cn3c2Cc2ccccc2C(F)(F)F)cc1	u	3.3	5.4	7.1	u	-14.3%
CCCC(=O)NC(c1ccc(C(C)C)cc1)c1ccc2cccnc2c1O (stereo not drawn)	5.17µM*	-24.9	27.3	146.2	2.31µM*	x
Clc1cccc2sc(N3CCN(c4ccccc4)CC3)nc12	23.1µM*	2.2	7.2	37.5	20.6µM*	0.0%
C(=N\Nc1ccc2ccccc2n1)/c1ccc2c(c1)OCCO2	u	13.9	-1.3	0.0	u	4.0%
COc1ccc(C(C)=O)cc1CC(=O)Nc1cccc(S(=O)(=O)N2CCOCC2)c1	15.5%	4.0	4.3	32.9	2.7%	-1.5%
COc1cc(/C=C/C2=NC(=O)C(C)(C)O2)ccc1O	u	1.5	-0.6	-21.8	-12.4%	5.7%
CCC(=O)c1c(CC)c2n3c1CC[C@H]3CCC2	-12.7%	30.2	12.8	41.2	-21.0%	-1.1%
CCOc1ccc(CN(C)C(=O)c2cccc(S(=O)(=O)Nc3ccccc3OC)c2)cc1OC	u	0.9	4.7	-28.3	14.6µM*	-0.6%
COc1cc(OC)c2nc(-c3cc4c(c(OC)c3)OCCN(C(=O)C(C)c3n[nH]c(=O)c5ccccc35)C4)cc(C)c2c1 (stereo not drawn)	18.2%[9.04 µM]	x	x	x	-14.6%	x
COc1ccc(CNS(=O)(=O)CCNC(=O)c2cccc(OC)c2)cc1	9.5%	5.5	3.5	0.0	8.1%	-1.0%
SMILES	DT40 TDP1 CPT	D3 antag	D3 ag	IL-1B inflam inh	DT40 TDP1 no CPT	ClpP mod
COc1ccc(-c2ccc(C(=O)NCC(C)C)c3occc23)c(C)c1	u	97.7	17.4	u	u	3.8%
OCc1cn(-c2ccccc2)nc1-c1ccc2c(c1)OCCO2	u	27.8	0.5	-22.6	23.1µM*	28.2µM*
COc1cc(Cl)c(CNC[C@H]2O[C@@H](n3ccc(=O)[nH]c3=O)[C@H](O)[C@@H]2O)c(Cl)c1O	u	0.0	-49.4	1.1	u	-4.6%
CCc1cccc(N=c2c([N+](=O)[O-])nn(-c3ccc4c(c3)OCCO4)n2O)c1	1.84µM*	-11.3	-7.1	0.0	3.26µM*	x
O=C(CCNC(=O)c1ccc(Cl)cc1)Nc1cc(C(F)(F)F)ccc1N1CCOCC1	25.9µM*	8.7	1.9	-13.5	23.1µM*	-0.3%
Cc1ccc(Cl)cc1NC(=O)CON=C(N)c1ccccc1	-19.3%	-4.6	29.1	6.5	-14.6%	x
CCc1nc2ccc(C(=O)NCCOc3ccc(OC)cc3)cn2c1N(CC)Cc1cccc(Br)c1	18.4µM*	-12.8	-9.5	-69.3*	20.6µM*	-17.6%
COc1ccc(-c2csc3nc(-c4cccnc4)nc(Cl)c23)cc1OC	u	30.9	20.9	-86.7*	u	x
CC(C)=CCN1CCN(Cc2cn[nH]c2C2CCCCC2)CC1CCO (stereo not drawn)	5.6%	-18.9	-6.1	-9.5	2.4%	x
CCOc1ccc(-c2nn(-c3ccccc3)cc2/C=C(\C#N)S(=O)(=O)c2ccccc2)cc1C	u	1.2	4.5	-14.7	13µM*	-5.1%
COc1cccc(NC(=O)c2nc(SC)ncc2Cl)c1	u	4.8	-3.9	27.8	u	x
O=C(c1ccc([N+](=O)[O-])o1)N1CCN(c2nc3c(Cl)cccc3s2)CC1	20.6µM*	0.6	-2.3	-79.3*	13µM*	0.4%
COc1ccc(Nc2nccc3c2ncn3C)cc1	-16.2%	-19.2	-15.0	-14.3	-17.6%	x
CC(=O)Nc1ccc(S(=O)(=O)Nc2nc3c(s2)CCCC3)cc1	-18.1%	-8.9	2.7	63.4	-22.5%	0.1%
C=C1CCC[C@]2(C)C[C@H]3OC(=O)C(CNCC(OC)OC)[C@H]3CC12 (stereo partly drawn)	u	-5.0	8.5	-78.4*	18.4µM*	x
Cn1c(O)c(N=NC(=O)c2cc(-c3cccs3)nc3ccccc23)c2ccccc21	u	38.0	15.2	15.3	u	-5.3%
CCOC(=O)c1cccc(Nc2c3c(nc4ccccc24)CCC3)c1	u	x	-16.0	x	13µM*	-11.9%

From PubChem
